Screening results deposited in PubChem BioAssay by National Center for Advancing Translational Sciences (NCATS).
A selection: hits, their analogues and other compounds. The true share with any hit is near 19%.
DT40 TDP1 CPT = DT40-hTDP1 cell growth loss with CPT; Potency, µM (titrated, usually from 46.2 µM), inactives show at the highest dose activity change, negative = growth inhibition, hits mostly inhibitors; 420,000 compounds, 12% hits; chicken DT40 Tdp1-/-;hTDP1 cells + 20 nM CPT, ATP luminescence, 48 h; further: potency means the concentration at half of the fitted maximal effect; nearly all actives have a fitted effect of over 55% in size
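Chicken DT40 Tdp1-/- cells stably complemented with human TDP1 were seeded at 400 cells/well in medium containing 20 nM camptothecin, exposed to pin-transferred compounds, and grown at 37 °C for at least 48 hr. Viability was read as ATP luminescence.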
HT1080NT lethal = kills 2HG-producing HT-1080-NT fibrosarcoma cells. HT-1080-NT fibrosarcoma viability, CellTiter-Glo ATP luminescence, 48 h. Potency, µM (highest dose often 46.1 µM), for the others: top-dose activity, negative = less viability, hits mostly cytotoxic. 360,000 compounds, 1.6% hits. AID 686970;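 further: NT is the 2HG producing partner of a matched IDH1 knockdown line; potency means the concentration at half of the fitted maximal effect; 0% = DMSO-treated cells and -100% = media-only wells without cells; nearly all actives have a fitted effect of over 55% in size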
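Luminescent CellTiter-Glo readout after 48 hours of compound exposure at 37 degrees C defined viability of HT-1080-NT cells. Activity was normalized to DMSO wells and cell-free media wells; concentration-response curves were fitted and assigned curve classes.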
HT1080 IDH1KD tx = HT-1080 IDH1 knockdown cell toxicity (counter line) | HT-1080 IDH1 knockdown viability, ATP luminescence, 48 h | Potency, µM (top dose mostly 46.1 µM), without a hit: top-dose activity, negative = toxicity, usual class: cytotoxic | 360,000 compounds, 2% hits | AID 686971;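 further: potency means the concentration at half of the fitted maximal effect; 0% = DMSO wells and -100% = cell-free medium wells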
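After a 2 h attachment period, IDH1KD HT-1080 cells took pin-transferred compound for 48 h at 37 °C; ATP-based luminescence after 10 min room-temperature reagent incubation reported viability.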
TDP1 cell noCPT = qHTS for Inhibitors of human tyrosyl-DNA phosphodiesterase 1 (TDP1): qHTS in cells in absence of CPT; DT40 Tdp1-/- hTDP1 cells, no CPT, ATP luminescence, 48 h; Potency, µM (titrated, usually from 46.2 µM), without a hit: at the top dose activity change, negative = growth inhibition, hits mostly inhibitors; 420,000 compounds, 15% hits; AID 686978, 2013; further: potency means the concentration at half of the fitted maximal effect; nearly all actives have a fitted effect of over 55% in size
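DT40 Tdp1-/-;hTDP1 cells, no CPT (DMSO vehicle only), 400 cells/well; compounds pin-transferred; ≥48 hr, 37 °C; CellTiter-Glo 30 min RT dark, luminescence read.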
IL1B secr inh = inhibitors of inflammasome signaling (IL-1 beta secretion); 360,000 compounds, 4.7% hits; THP-1 LPS/ATP IL-1B secretion, AlphaLISA, 16 h; active compounds read low; activity change, % at 57.5 µM; in the data active means activity change below about -50%; inconclusive means mostly about -30% to -49%
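THP-1 cells pretreated 1 hr with compounds (up to 57.5 uM final), then stimulated with LPS (250 ng/mL final) plus ATP (1.25 mM final); secreted IL-1B measured by AlphaLISA after 16 hr, decreased signal indicating inhibition.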
ELG1 DNA repair = inhibitors of ELG1-dependent DNA repair in HEK293T cells. 330,000 compounds, 2.3% hits. Potency, µM (highest dose often 46.1 µM), for inactives: at the highest dose activity change, negative = inhibition, most hits filed as inhibitors. HEK293T ELG1-luciferase reporter, luminescence, 16 h; DNA damage induced by 5-fluorouridine. AID 504467; further: potency means the concentration at half of the fitted maximal effect; nearly all actives have a fitted effect of over 55% in size
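Quantitative HTS, concentration-response format. 2,000 cells/well co-treated with 5-fluorouridine and compound, 16 hr in 5% CO2 at 37 °C; ONE-Glo luminescence read after 30 min.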
* hit, by the source's call; ? = inconclusive; nt = not tested or not shown; [ ] = another dose, or the depositor's remark. Unless noted, the call rests on the fitted dose curve; in most records, active means well fitted curve in the direction sought with a large enough effect; inconclusive means small, poorly fitted or top-dose-only effect, or another doubt; inactive means no such curve, though single readings can be large; an effect the other way counts as inactive or inconclusive. Unless noted, on the % scale 0 is the no-effect control and ±100 the full control effect.

SMILES	DT40 TDP1 CPT	HT1080NT lethal	HT1080 IDH1KD tx	TDP1 cell noCPT	IL1B secr inh	ELG1 DNA repair
C=CCC[C@H](Cc1ccc(F)cc1)C(=O)OC[C@H](Cc1c[nH]c2ccccc12)NC(=O)[C@@H](CC=C)CC(=O)N(CCO)Cc1ccccc1	?	?	?	?	?	23µM*
COc1ccc(NC(=O)c2ccccc2NS(C)(=O)=O)cc1OC	21µM*	-7%	-2%	10µM*	0	3%
CC1Cc2nc(SCC(=O)Nc3nccs3)n(Cc3ccccc3)c(=O)c2S1 (centres undefined)	21µM*	0%	0%	?	-26	?
Cc1ccc(-c2nnc(SCC(=O)NCCC(C)C)nc2-c2ccc(C)cc2)cc1	5.8µM*	nt	nt	13µM*	nt	nt
CC1(C(=O)Nc2ccccc2Cc2ccccc2)CCN1Cc1ccccc1Cl (centres undefined)	?	?	?	23µM*	-3	nt
CCCCCCNC(=O)c1cc(S(=O)(=O)N2CCc3ccccc32)ccc1F	?	1%	-2%	?	23	-8%
CCn1nc(C)cc1C(=O)Sc1cccc(Cl)c1	3.7µM*	18µM*	?	4.1µM*	-6	11%
COc1ccc(Cl)cc1-c1cc(C(=O)NCc2cc(C(F)(F)F)cc(C(F)(F)F)c2)[nH]n1	?	21µM*	?	15µM*	0	nt
Nc1ccc(-c2nc3ccc(-c4nc5ccccc5o4)cc3[nH]2)cc1	15µM*	-1%	-1%	8.2µM*	-2	-6%
Cc1ccc(NC(=O)CCS(=O)(=O)c2cccc3nsnc23)c(C)c1	4%	nt	nt	-5%	nt	nt
COc1ccc(-n2nnnc2C2CCN(S(=O)(=O)c3ccc(C)cc3)CC2)cc1	13µM*	nt	nt	-76%	nt	nt
COc1ccc2nc(C)cc(Nc3ccccc3OC)c2c1	?	-5%	-10%	?	27	nt
CC(=O)N1CCC2(CCCN(Cc3cc(C(F)(F)F)cc(C(F)(F)F)c3)C2)CC1	-22%	nt	nt	?	nt	nt
O=C(NCc1cc2ccccc2[nH]1)C1CCC(=O)N(CCCN2CCCC2=O)C1 (centres undefined)	-20%	0%	0%	14%	29	5%
Cc1sc(-n2c(C)cc(/C=N/n3cnnc3)c2C)c(C#N)c1C	16µM*	-21%	?	21µM*	0	?
CCOC(=O)c1cc2n(n1)C(C(F)(F)F)CC(C)N2 (centres undefined)	-15%	9%	15%	-9%	11	?
O=C(NCCCO)c1ccc(CSc2nc3ccccc3[nH]2)cc1	?	-17%	-1%	18µM*	46	5%
COC(=O)c1oc2ccc(Br)cc2c1NC(=O)CN1CCN(C)CC1	-21%	0%	-3%	?	-53*	nt
COc1ccc(NC(c2ccccc2)c2ccncc2)cc1 (centres undefined)	-10%	-21%	?	-18%	-25	26µM*
Cn1nnc2c(NCc3ccco3)ncnc21	-21%	nt	nt	-18%	nt	nt
COc1cccc(CNc2nc3cc(-c4ccccc4)sc3c(=O)n2C)c1	?	?	-20%	?	-23	nt
CC(C)(C)NC(=O)/C(=C/c1ccco1)c1ccccc1	-28%	21%	10%	-14%	-4	2%
COC(=O)C[C@@H]1CC[C@H](NC(=O)Nc2ccc(F)cc2)[C@@H](CO)O1	4%	15%	14%	14%	7	nt
Cc1ccc(S(=O)(=O)Nc2cc(Cl)c(O)c3ncccc23)cc1	2.3µM*	-23%	?	5.2µM*	50	?
CCOC(=O)c1[nH]c2ccc(OC)cc2c1NC(=S)N1CCN(c2ccccc2OC)CC1	5.2µM*	?	13µM*	8.2µM*	-3	7.3µM*
SMILES	DT40 TDP1 CPT	HT1080NT lethal	HT1080 IDH1KD tx	TDP1 cell noCPT	IL1B secr inh	ELG1 DNA repair
CCCN(CC(=O)Nc1ccccc1C)C(=O)COC(=O)CSc1ccc([N+](=O)[O-])cc1	-8%	12%	14%	0%	1	27%
COc1ccc(C)cc1NC(=O)c1cc2c(=O)n(Cc3cccnc3)ccc2nc1C	-7%	nt	nt	-15%	nt	nt
CCCOc1ccc(C(=O)Nc2cc3c(cc2N2CCOCC2)n(C)c(=O)n3C)cc1	-9%	nt	nt	3%	nt	nt
CC(C)(C)C(=O)Nc1cccc(C(=O)OCc2cc(=O)n3nc(C4CC4)sc3n2)c1	?	nt	nt	18µM*	nt	nt
CC(C)(C)C1CCc2c(sc(NC(=O)c3ccccc3F)c2C(=O)NCc2ccco2)C1 (centres undefined)	-1%	nt	nt	-6%	nt	nt
COc1cccc(CNc2nc3cc(-c4ccc(F)cc4)sc3c(=O)n2C)c1OC	26µM*	-13%	?	16µM*	-16	nt
Cc1cc(=O)oc2c1ccc1oc(/C(=N/O)c3ccccc3)c(C)c12	21µM*	?	?	26µM*	-74*	16µM*
